# Reference: PubChem BioAssay (EPA / NIEHS)
# Activity calls are given as the source filed them. The calls were made as follows: active = hit-call score of the fitted dose curve at least 0.9, where 1 is the maximum; inactive = score below 0.9.
# Columns and labels:
# [1] = BSK_3C_Vis: BioMAP Diversity Plus: 3C Assay for Morphology Visualization (AID 2283025); conditions: primary human endothelial cells (HUVEC);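 also: fitted both ways so gain or loss versus DMSO counts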;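 as to AC50: light microscopy image of cell morphology used as background control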
# How it was run: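 Human umbilical vein endothelial cell morphology was inspected by light microscopy 24 h after chemical dosing; scored bidirectionally relative to DMSO.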
# [2] = read-out: Pselectin, SELP (gene 6403); assay: BSK_4H_Pselectin: BioMAP Diversity Plus: 4H Assay for Pselectin Biomarker Activity (AID 2283026); conditions: primary human endothelial cells (HUVEC); actives raise or lower the signal
# How it was run: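 Primary human umbilical vein endothelial cells were treated 24 h, and cell-surface P-selectin was then quantified by ELISA. Bidirectional fit versus DMSO; cytotoxicity checked in parallel cultures by SRB total-protein staining.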
# [3] = BSK_4H_SRB: Viability Assessment in the BioMAP Diversity Plus: 4H Assay (AID 2283027); conditions: primary human endothelial cells (HUVEC);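 as to AC50: curves fitted both ways versus DMSO so AC50 may be loss or gain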
# How it was run: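 Human umbilical vein endothelial cells, 24 h after chemical dosing; total protein measured by 0.1% sulforhodamine B staining after 10% TCA fixation, read at 560 nm. Bidirectional fitting against DMSO.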
# [4] = BSK_BE3C_SRB: Viability Assessment in the BioMAP Diversity Plus: BE3C Assay (AID 2283028); conditions: primary human bronchial epithelial cells
# How it was run: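 Overt cytotoxicity was assessed as total protein in confluent human primary bronchial epithelial cultures 24 h after chemical addition, using 0.1% sulforhodamine B staining read at 560 nm.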
# [5] = read-out: Thrombomodulin, THBD (gene 7056); assay: BSK_3C_Thrombomodulin: BioMAP Diversity Plus: 3C Assay for Thrombomodulin Biomarker Activity (AID 2283029); conditions: primary human endothelial cells (HUVEC); actives raise or lower the signal
# How it was run: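 Human umbilical vein endothelial cells were exposed to chemicals for 24 h; cell-surface thrombomodulin quantified by ELISA, with bidirectional fitting against DMSO baseline.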
# [6] = read-out: Urokinase-type plasminogen activator receptor (uPAR), PLAUR (gene 5329); assay: BSK_4H_uPAR: BioMAP Diversity Plus: 4H Assay for Urokinase-type plasminogen activator receptor (uPAR) Biomarker Activity (AID 2283030); conditions: primary human endothelial cells (HUVEC); actives raise or lower the signal
# How it was run: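 Chemicals are dosed onto human vascular endothelial primary cells (umbilical vein). After 24 h, uPAR is read by ELISA. Gain or loss of signal is fitted relative to DMSO.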
# [7] = read-out: Vascular endothelial growth factor receptor 2 (Homo sapiens) (UniProt P35968); assay: BSK_4H_VEGFRII: BioMAP Diversity Plus: 4H Assay for Vascular endothelial growth factor receptor 2 (VEGFR2) Biomarker Activity (AID 2283031); conditions: primary human endothelial cells (HUVEC); actives raise or lower the signal;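 as to AC50: cell-surface VEGFR2 protein level quantified by ELISA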
# How it was run: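 VEGFRII levels on human vascular endothelial primary cells were determined by ELISA at 24 hours post-dosing, with gain- or loss-of-signal fitted against DMSO controls.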
# [8] = read-out: Human Leukocyte Antigen - DR isotype (HLADR), HLA-DRA (gene 3122); assay: BSK_BE3C_HLADR: BioMAP Diversity Plus: BE3C Assay for Human Leukocyte Antigen - DR isotype (HLADR) Biomarker Activity (AID 2283032); conditions: primary human bronchial epithelial cells; actives raise or lower the signal
# How it was run: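 Human primary bronchial epithelial cells (BE3C system) exposed to compound for 24 hours; cell-surface HLA-DR measured by ELISA, fitted bidirectionally relative to DMSO. Total protein by SRB in parallel cultures tracked cytotoxicity.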
# [9] = read-out: Vascular cell adhesion molecule 1 (VCAM1), VCAM1 (gene 7412); assay: BSK_4H_VCAM1: BioMAP Diversity Plus: 4H Assay for Vascular cell adhesion molecule 1 (VCAM1) Biomarker Activity (AID 2283033); conditions: primary human endothelial cells (HUVEC); actives raise or lower the signal
# How it was run: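 Primary human umbilical vein endothelial cells, 4H stimulation system, treated for 24 h; cell-surface VCAM-1 quantified by ELISA. Bidirectional fitting against DMSO; cytotoxicity tracked by SRB total-protein staining in parallel cultures.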
# [10] = read-out: Interferon-gamma inducible Protein 10 (IP10), CXCL10 (gene 3627); assay: BSK_BE3C_IP10: BioMAP Diversity Plus: BE3C Assay for Interferon-gamma inducible Protein 10 (IP10) Biomarker Activity (AID 2283034); conditions: primary human bronchial epithelial cells; actives raise or lower the signal
# How it was run: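 Primary human bronchial epithelial cells, with IP-10 measured by ELISA 24 hours after chemical dosing. Bidirectional fit against DMSO; cytotoxicity checked by SRB total protein staining in parallel cultures.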
# [11] = read-out: Monokine induced gamma interferon (MIG), CXCL9 (gene 4283); assay: BSK_BE3C_MIG: BioMAP Diversity Plus: BE3C Assay for Monokine induced gamma interferon (MIG) Biomarker Activity (AID 2283035); conditions: primary human bronchial epithelial cells; actives raise or lower the signal;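 also: MIG protein measured by ELISA in BE3C cultures after 24 h of dosing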
# How it was run: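 Primary human bronchial epithelial cells treated for 24 h; MIG levels measured by ELISA, fitted bidirectionally versus DMSO. Parallel SRB total-protein staining assessed cytotoxicity.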
# [12] = read-out: Transforming growth factor beta 1 (TGFb1), TGFB1 (gene 7040); assay: BSK_BE3C_TGFb1: BioMAP Diversity Plus: BE3C Assay for Transforming growth factor beta 1 (TGFb1) Biomarker Activity (AID 2283036); conditions: primary human bronchial epithelial cells; actives raise or lower the signal
# How it was run: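 Primary human bronchial epithelial cells dosed with chemical; TGF-b1 measured by ELISA 24 h after dosing. Bidirectional curve fitting against DMSO negative control; SRB total-protein staining in parallel cultures gauged cytotoxicity.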
# [13] = read-out: Plasminogen activator inhibitor-1 (PAI1), SERPINE1 (gene 5054); assay: BSK_BE3C_PAI1: BioMAP Diversity Plus: BE3C Assay for Plasminogen activator inhibitor-1 (PAI1) Biomarker Activity (AID 2283037); conditions: primary human bronchial epithelial cells; actives raise or lower the signal
# How it was run: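 Primary human bronchial epithelial cells (BE3C system) exposed 24 h; PAI-1 quantified by ELISA. Parallel sulforhodamine B staining of total protein flags cytotoxicity. Bidirectional fit versus DMSO.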
# [14] = read-out: urokinase plasminogen activator (uPA), PLAU (gene 5328); assay: BSK_BE3C_uPA: BioMAP Diversity Plus: BE3C Assay for urokinase plasminogen activator (uPA) Biomarker Activity (AID 2283038); conditions: primary human bronchial epithelial cells; actives raise or lower the signal;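 as to outcome: uPA protein level quantified by ELISA in cell cultures; uPA read one day after compound addition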
# How it was run: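 Measured by ELISA: uPA from human primary bronchial epithelial cells 24 h after chemical treatment. Values derive from bidirectional curve fitting with DMSO serving as negative control. Total protein by SRB staining in parallel wells flagged overt cytotoxicity.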
# [15] = read-out: Urokinase-type plasminogen activator receptor (uPAR), PLAUR (gene 5329); assay: BSK_BE3C_uPAR: BioMAP Diversity Plus: BE3C Assay for Urokinase-type plasminogen activator receptor (uPAR) Biomarker Activity (AID 2283039); conditions: primary human bronchial epithelial cells; actives raise or lower the signal;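 also: cells exposed to compound for one day before measurement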
# How it was run: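 Primary human bronchial epithelial cells dosed for 24 h; uPAR quantified by ELISA with bidirectional fitting against DMSO. Overt cytotoxicity assessed in parallel cultures by SRB total-protein staining (0.1% SRB, 560 nm).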
# [16] = read-out: Interleukin-6 (IL6), IL6 (gene 3569); assay: BSK_CASM3C_IL6: BioMAP Diversity Plus: CASM3C Assay for Interleukin-6 (IL6) Biomarker Activity for (AID 2283040); conditions: primary human coronary artery smooth muscle cells; actives raise or lower the signal
# [17] = read-out: Tissue plasminogen activator (tPA), PLAT (gene 5327); assay: BSK_BE3C_tPA: BioMAP Diversity Plus: BE3C Assay for Tissue plasminogen activator (tPA) Biomarker Activity (AID 2283041); conditions: primary human bronchial epithelial cells; actives raise or lower the signal;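 as to outcome: tPA level quantified by ELISA one day after compound addition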
# How it was run: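 Primary human bronchial epithelial cells in the BE3C system, exposed to compound for 24 h. tPA was quantified by ELISA; DMSO served as baseline, with gain or loss of signal fitted. Cytotoxicity checked in parallel cultures by SRB total-protein staining.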
# [18] = read-out: Interleukin-8 (IL8), CXCL8 (gene 3576); assay: BSK_CASM3C_IL8: BioMAP Diversity Plus: CASM3C Assay for Interleukin-8 (IL8) Biomarker Activity (AID 2283042); conditions: primary human coronary artery smooth muscle cells; actives raise or lower the signal;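 also: IL-8 protein level quantified by ELISA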
# [19] = read-out: Human Leukocyte Antigen - DR isotype (HLADR), HLA-DRA (gene 3122); assay: BSK_CASM3C_HLADR: BioMAP Diversity Plus: CASM3C Assay for Human Leukocyte Antigen - DR isotype (HLADR) Biomarker Activity (AID 2283043); conditions: primary human coronary artery smooth muscle cells; actives raise or lower the signal;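 also: cell-surface HLA-DR protein level quantified by ELISA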
# [20] = read-out: Macrophage colony-stimulating factor (MCSF), CSF1 (gene 1435); assay: BSK_CASM3C_MCSF: BioMAP Diversity Plus: CASM3C Assay for Macrophage colony-stimulating factor (MCSF) Biomarker Activity (AID 2283044); conditions: primary human coronary artery smooth muscle cells; actives raise or lower the signal;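 also: M-CSF protein amount quantified by ELISA after 24 h exposure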
smiles,measurement,setting,value
CC(C)(C)c1ccccc1O,outcome,[1],inactive
same,outcome,[2],inactive
same,outcome,[3],inactive
same,outcome,[4],inactive
same,outcome,[5],inactive
same,outcome,[6],inactive
same,outcome,[7],inactive
same,outcome,[8],inactive
same,outcome,[9],inactive
same,outcome,[10],inactive
same,outcome,[11],inactive
same,outcome,[12],inactive
same,outcome,[13],inactive
same,outcome,[14],inactive
same,outcome,[15],inactive
same,outcome,[16],inactive
same,outcome,[17],inactive
same,outcome,[18],inactive
same,outcome,[19],inactive
same,outcome,[20],inactive
Oc1ccc(Cc2ccc(O)cc2)cc1,outcome,[1],inactive
same,outcome,[2],inactive
same,outcome,[3],inactive
same,outcome,[4],inactive
same,outcome,[5],inactive
same,outcome,[6],inactive
same,outcome,[7],inactive
same,outcome,[8],inactive
same,outcome,[9],inactive
same,outcome,[10],inactive
same,outcome,[11],inactive
same,outcome,[12],inactive
same,outcome,[13],inactive
same,outcome,[14],inactive
same,outcome,[15],inactive
same,outcome,[16],inactive
same,outcome,[17],inactive
same,outcome,[18],inactive
same,outcome,[19],inactive
same,outcome,[20],inactive
Cc1cccc(OP(=O)(Oc2cccc(C)c2)Oc2cccc(C)c2)c1,outcome,[1],inactive
same,outcome,[2],inactive
same,outcome,[3],inactive
same,outcome,[4],inactive
same,AC50,[5],0.14 µM (active)
same,outcome,[6],inactive
same,outcome,[7],inactive
same,outcome,[8],inactive
same,outcome,[9],inactive
same,outcome,[10],inactive
same,outcome,[11],inactive
same,outcome,[12],inactive
same,AC50,[13],2.76 µM (active)
same,AC50,[14],0.016 µM (active)
same,outcome,[15],inactive
same,outcome,[16],inactive
same,AC50,[17],0.677 µM (active)
same,outcome,[18],inactive
same,outcome,[19],inactive
same,AC50,[20],0.139 µM (active)
C#CCOC(=O)/C=C(C)/C=C/CC(C)CCCC(C)C (stereo not given),AC50,[1],39.8 µM (active)
same,AC50,[2],20 µM (active)
same,AC50,[3],33.2 µM (active)
same,outcome,[4],inactive
same,outcome,[5],inactive
same,outcome,[6],inactive
same,AC50,[7],31.5 µM (active)
same,outcome,[8],inactive
same,AC50,[9],26.4 µM (active)
same,AC50,[10],1.32 µM (active)
same,outcome,[11],inactive
same,outcome,[12],inactive
same,outcome,[13],inactive
same,outcome,[14],inactive
same,outcome,[15],inactive
same,outcome,[16],inactive
same,outcome,[17],inactive
same,outcome,[18],inactive
same,AC50,[19],3.97 µM (active)
same,outcome,[20],inactive
Clc1cccc(Cl)c1,outcome,[1],inactive
same,outcome,[2],inactive
same,outcome,[3],inactive
same,outcome,[4],inactive
same,outcome,[5],inactive
same,outcome,[6],inactive
same,outcome,[7],inactive
same,outcome,[8],inactive
same,outcome,[9],inactive
same,outcome,[10],inactive
same,outcome,[11],inactive
same,outcome,[12],inactive
same,outcome,[13],inactive
same,outcome,[14],inactive
same,outcome,[15],inactive
same,outcome,[16],inactive
same,outcome,[17],inactive
same,outcome,[18],inactive
same,outcome,[19],inactive
same,outcome,[20],inactive
